Substitutions are numbered along the chain they refer to.

The first assay concerns the target T1, SIX6 (Homo sapiens, UniProt O95475 114-200, L167V).
T1 sequence: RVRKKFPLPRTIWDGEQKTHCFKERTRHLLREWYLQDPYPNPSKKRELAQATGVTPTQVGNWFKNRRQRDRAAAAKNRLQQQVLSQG
Description: PBM; 200 nM protein, PBS. As to conditions: dsDNA, one strand shown.
Take CGGTATCA: the binding signal is 11 upbm affinity estimate (log intensity, higher = more binding, comparable within an allelic series).
Still for that read-out and setting: in the case of AGCGGGCC it was 8.99 upbm affinity estimate (log intensity, higher = more binding, comparable within an allelic series); in that of GGCCCCGA, 8.95 upbm affinity estimate (log intensity, higher = more binding, comparable within an allelic series); in that of GGCGACCC, 8.91 upbm affinity estimate (log intensity, higher = more binding, comparable within an allelic series).
Still for that read-out and setting: as for AGGGCCCG, the figure is 8.93 upbm affinity estimate (log intensity, higher = more binding, comparable within an allelic series); as for ACGGGCGG, 8.77 upbm affinity estimate (log intensity, higher = more binding, comparable within an allelic series); as for ATGATACC, 11.4 upbm affinity estimate (log intensity, higher = more binding, comparable within an allelic series).
On the same count and under the same terms, as for TGATACCA, the figure is 11.1 upbm affinity estimate (log intensity, higher = more binding, comparable within an allelic series); as for AGTATATC, 10.7 upbm affinity estimate (log intensity, higher = more binding, comparable within an allelic series); as for GCCAGTCC, 8.95 upbm affinity estimate (log intensity, higher = more binding, comparable within an allelic series).
Turning to ATATCCCC, the binding signal is 10.7 upbm affinity estimate (log intensity, higher = more binding, comparable within an allelic series).
Still for that read-out and setting: as for CCAGTGCG, the figure is 9.07 upbm affinity estimate (log intensity, higher = more binding, comparable within an allelic series); as for GGCGCCCA, 8.78 upbm affinity estimate (log intensity, higher = more binding, comparable within an allelic series).
As to ACCGCGCC, the binding signal was 8.78 upbm affinity estimate (log intensity, higher = more binding, comparable within an allelic series).
Still for that read-out and setting: as for GGCGGACC, the figure is 8.82 upbm affinity estimate (log intensity, higher = more binding, comparable within an allelic series); as for CGCAACCG, 9.12 upbm affinity estimate (log intensity, higher = more binding, comparable within an allelic series).
Same read-out and setting: in the case of AGCTCCGC it was 9.1 upbm affinity estimate (log intensity, higher = more binding, comparable within an allelic series); in that of AGTGTATC, 10.8 upbm affinity estimate (log intensity, higher = more binding, comparable within an allelic series).
Same read-out and setting: in the case of GGCCGGAA it was 9.02 upbm affinity estimate (log intensity, higher = more binding, comparable within an allelic series); in that of CGCAGCGC, 9.06 upbm affinity estimate (log intensity, higher = more binding, comparable within an allelic series); in that of CCCCGCAG, 8.93 upbm affinity estimate (log intensity, higher = more binding, comparable within an allelic series).
As for CAGTGGCC, the binding signal is 9.05 upbm affinity estimate (log intensity, higher = more binding, comparable within an allelic series).
On to AGGTGGGC, for which the binding signal was 8.91 upbm affinity estimate (log intensity, higher = more binding, comparable within an allelic series).
On the same count and under the same terms, as for AGCGGCGC, the figure is 8.82 upbm affinity estimate (log intensity, higher = more binding, comparable within an allelic series); as for AAGATATC, 11 upbm affinity estimate (log intensity, higher = more binding, comparable within an allelic series).
The same measure, in the same setting: in the case of GTATCAAA it was 11.2 upbm affinity estimate (log intensity, higher = more binding, comparable within an allelic series); in that of TGTATCAA, 11 upbm affinity estimate (log intensity, higher = more binding, comparable within an allelic series).
The same measure, in the same setting: in the case of CCGCCAGC it was 9.06 upbm affinity estimate (log intensity, higher = more binding, comparable within an allelic series); in that of GCGCTGCC, 8.69 upbm affinity estimate (log intensity, higher = more binding, comparable within an allelic series).
For CGTATCAC, the binding signal is 11 upbm affinity estimate (log intensity, higher = more binding, comparable within an allelic series).
As for CATGATCA, the binding signal was 10.4 upbm affinity estimate (log intensity, higher = more binding, comparable within an allelic series).
On the same count and under the same terms, as for ATATACAC, the figure is 10.7 upbm affinity estimate (log intensity, higher = more binding, comparable within an allelic series); as for CAGTATCA, 10.9 upbm affinity estimate (log intensity, higher = more binding, comparable within an allelic series); as for AGTATCAC, 11 upbm affinity estimate (log intensity, higher = more binding, comparable within an allelic series).
Same read-out and setting: in the case of GCAGTGGC it was 8.89 upbm affinity estimate (log intensity, higher = more binding, comparable within an allelic series).
Same read-out and setting: as for GATGATAC, the figure is 11.2 upbm affinity estimate (log intensity, higher = more binding, comparable within an allelic series); as for GCCGCGGC, 9.01 upbm affinity estimate (log intensity, higher = more binding, comparable within an allelic series).
With GATATCAC, the binding signal was 11.1 upbm affinity estimate (log intensity, higher = more binding, comparable within an allelic series).
Regarding GTGTATCA, the binding signal was 11.2 upbm affinity estimate (log intensity, higher = more binding, comparable within an allelic series).
On the same count and under the same terms, in the case of AGCGGTGG it was 8.84 upbm affinity estimate (log intensity, higher = more binding, comparable within an allelic series).

The target of another assay is T2, SIX6 (Homo sapiens, UniProt O95475 114-200).
T2 sequence: T1 sequence with V54L
Description: PBM; 200 nM protein, PBS. To be noted: dsDNA, one strand shown.
With CGGTATCA, the binding signal is 11.1 upbm affinity estimate (log intensity, higher = more binding, comparable within an allelic series).
Still for that read-out and setting: as for AGCGGGCC, the figure is 8.89 upbm affinity estimate (log intensity, higher = more binding, comparable within an allelic series); as for GGCCCCGA, 8.99 upbm affinity estimate (log intensity, higher = more binding, comparable within an allelic series).
Same read-out and setting: in the case of GGCGACCC it was 9.01 upbm affinity estimate (log intensity, higher = more binding, comparable within an allelic series); in that of AGGGCCCG, 8.95 upbm affinity estimate (log intensity, higher = more binding, comparable within an allelic series); in that of ACGGGCGG, 8.94 upbm affinity estimate (log intensity, higher = more binding, comparable within an allelic series).
Same read-out and setting: as for ATGATACC, the figure is 11.4 upbm affinity estimate (log intensity, higher = more binding, comparable within an allelic series); as for TGATACCA, 11.2 upbm affinity estimate (log intensity, higher = more binding, comparable within an allelic series); as for AGTATATC, 10.8 upbm affinity estimate (log intensity, higher = more binding, comparable within an allelic series).
Consider GCCAGTCC, for which the binding signal is 8.9 upbm affinity estimate (log intensity, higher = more binding, comparable within an allelic series).
On the same count and under the same terms, as for ATATCCCC, the figure is 10.9 upbm affinity estimate (log intensity, higher = more binding, comparable within an allelic series).
CCAGTGCG: the binding signal is 9.01 upbm affinity estimate (log intensity, higher = more binding, comparable within an allelic series).
The same measure, in the same setting: in the case of GGCGCCCA it was 8.71 upbm affinity estimate (log intensity, higher = more binding, comparable within an allelic series); in that of ACCGCGCC, 8.78 upbm affinity estimate (log intensity, higher = more binding, comparable within an allelic series); in that of GGCGGACC, 8.92 upbm affinity estimate (log intensity, higher = more binding, comparable within an allelic series).
Still for that read-out and setting: in the case of CGCAACCG it was 9.2 upbm affinity estimate (log intensity, higher = more binding, comparable within an allelic series).
Same read-out and setting: in the case of AGCTCCGC it was 8.9 upbm affinity estimate (log intensity, higher = more binding, comparable within an allelic series).
AGTGTATC: the binding signal is 11 upbm affinity estimate (log intensity, higher = more binding, comparable within an allelic series).
Consider GGCCGGAA, for which the binding signal is 8.92 upbm affinity estimate (log intensity, higher = more binding, comparable within an allelic series).
Turning to CGCAGCGC, the binding signal is 8.95 upbm affinity estimate (log intensity, higher = more binding, comparable within an allelic series).

The values above are taken from PMC11006913.
